This experiment in a line: MM1S cell viability effects, profiling panel, calcein-AM fluorescence, 48 h, basal (AID 1165).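 Note: viability of MM1S multiple myeloma cells under basal unstimulated conditions; test concentration not given here.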 The note with it: higher = more signal.
For `COc1ccc(C(=O)Nc2cccc(CN3C(=O)[C@]4(O[C@H](CCn5cc(CCO)nn5)[C@@H]([Si](C)(C)c5ccc(OC)cc5)[C@@H]4C)c4ccccc43)c2)cc1`, the z-score is -2.47.

As to `COC(=O)c1c2oc(c1C(=O)OC)C(=O)N[C@@H](C(C)C)Cn1cc(nn1)C1(CCCCC1)NC(=O)N[C@H](CO)CC2`, the z-score is -0.11.

For the compound `O=C1NC(=O)C2C1C=CC(C(O)c1ccc(-c3ccccc3)s1)N2Nc1ccc(Cl)cc1Cl` (stereo not given), the z-score is -3.61.

As for `CCOC(=O)C[C@H]1[C@H](OC(=O)c2ccc(-c3ccccc3)cc2)[C@@H](NC(=O)c2ccccc2)c2cc(OCCCO)ccc2N1C(=O)Cc1ccc(OC)cc1`, the z-score was -0.536.

Take `COC(=O)[C@@]1(Cc2ccc(OC)cc2)[C@H]2c3cc(C(=O)N4CCCC4)n(CCCNc4ncc(C(F)(F)F)cc4Cl)c3C[C@H]2CN1C(=O)c1ccccc1`: the z-score was -1.9.

Turning to `CC(=CC1CCCCC1)[C@@H](NC(=O)c1cccnc1)c1ccc(-c2ccccc2)cc1`, the z-score was -2.15.

Consider `C=CCC(OC(C)=O)[C@@H]1[C@@H](N(Cc2ccc(-c3cccc(C(F)(F)F)c3)o2)C(=O)Cc2ccc(OC)cc2)c2cc(OCCCO)ccc2N1C(=O)c1ccc2ccccc2c1` (stereo not given in full), for which the z-score is 0.269.

For `CCOC(=O)C1=CC[C@@H](c2ccccc2)N(S(=O)(=O)c2ccc(C)cc2)[C@H]1c1ccc(CC)cc1`, the z-score was 0.677.

`O=c1cccc(-c2ccccc2Cl)o1`: the z-score was -1.04.

As to `CCCCC(=C=CC[C@H](O)c1cccc(OCCO)c1)C[C@H](O)c1ccccn1`, the z-score was -0.497.

In the case of `COc1ccc([Si](C)(C)[C@@H]2[C@@H](CC(=O)N3CCC[C@H]3CO)O[C@]3(C(=O)N(Cc4cccc(I)c4)c4ccccc43)[C@H]2C)cc1`, the z-score is -2.92.

As for `COC(=O)[C@@]1(Cc2ccccc2)[C@H]2c3cc(C(=O)N4CCCC4)n(Cc4c(CO)[nH]cc(C)c4=O)c3C[C@H]2CN1C(=O)c1ccccc1`, the z-score is -0.662.

Take `CCOc1cc(C(O)C2C=CC3C(=O)N(c4ccccc4)C(=O)C3N2Nc2ccc(C(C)C)cc2)ccc1O` (stereo not given): the z-score is -2.67.

Regarding `CN(C)CCCCCCNC(=O)[C@@H]1C[C@@H]2C(=O)N3CCC[C@H]3C(=O)N2[C@@H]1c1ccc(O)cc1`, the z-score was 0.581.

`CCC(CC)C(O)C1C=CC2C(=O)N(c3ccccc3)C(=O)C2N1Nc1ccccc1` (stereo not given): the z-score is -0.127.

As for `COC(=O)[C@@]1(Cc2ccc(OC)cc2)[C@H]2c3cc(C(=O)N4CCCC4)n(Cc4nc5ccccc5[nH]4)c3C[C@H]2CN1C(=O)c1ccccc1`, the z-score is -2.01.

For the compound `O=C1O[C@@H](c2ccccc2)[C@@H](c2ccccc2)N2[C@@H](c3ccc(OCCO)cc3)[C@]3(C(=O)Nc4ccc(C#CC5=CCCCC5)cc43)[C@@H](C(=O)N3CCCCCCC3)[C@H]12`, the z-score is -0.446.

Turning to `O=C(O)[C@@]1(CCS(=O)(=O)c2ccccc2)N=C(c2ccc(OCCCO)cc2)O[C@H]1c1ccccc1`, the z-score was -0.839.

As to `C=CCNC(=O)[C@@H]1[C@H]2C(=O)O[C@H](c3ccccc3)[C@H](c3ccccc3)N2[C@H](c2ccc(OCCO)cc2)[C@@]12C(=O)N(C(=O)OCCOC)c1ccc(C#CCC(C(=O)OC)C(=O)OC)cc12`, the z-score was -1.85.

Regarding `[N-]=[N+]=Nc1ccccc1C[C@@]1(C(=O)N2CCCCC2)N=C(c2ccc(OCCCO)cc2)O[C@@H]1c1ccccc1`, the z-score is -2.38.

With `CC(=O)n1cc(C(O)C2C=CC3C(=O)NC(=O)C3N2Nc2ccccn2)c2ccccc21` (stereo not given), the z-score is 0.0238.

For `O=C1OCCC=C[C@H]2OC34C=CCN(c5ccc(Cl)cc5)C(=O)[C@H]3N(CCCO)C(=O)[C@@H]4C12` (stereo not given in full), the z-score was 0.435.

With `CC(c1ccccc1)C(O)C1C=CC2C(=O)N(c3ccccc3)C(=O)C2N1Nc1ccccc1` (stereo not given), the z-score was -0.476.

For the compound `CCOC(=O)C[C@H]1[C@H](OC(=O)c2ccc(-c3ccccc3)cc2)[C@@H](NC(=O)c2ccccc2)c2cc(OCCCO)ccc2N1C(=O)c1ccc2ccccc2n1`, the z-score was -0.936.

Take `CCCCN1CC=CC23O[C@@H]4C=CCOC(=O)[C@@H]4[C@H]2C(=O)N(CCCCCCO)[C@@H]3C1=O` (stereo not given in full): the z-score is 0.546.

Consider `COc1ccc(-c2cc3c(c(Cc4ccccc4)n2)[Si](C(C)C)(C(C)C)OC3)cn1`, for which the z-score was -0.494.

As to `COc1cc2c(cc1O)C(c1cccs1)N(Cc1ccc([N+](=O)[O-])o1)CC2` (stereo not given), the z-score was 0.647.

Consider `[N-]=[N+]=NCc1ccccc1[C@@H]1OC(c2ccc(OCCCO)cc2)=N[C@]1(CCS(=O)(=O)c1ccccc1)C(=O)N1CCCCC1`, for which the z-score is -0.504.

`CC(C)OC(=O)C=C1C[C@@H](c2cccc(Cl)c2)O[C@@H](c2cccc(Cl)c2)O1`: the z-score was -1.97.

Regarding `Cc1ccc(S[C@]2(C(=O)NCC(C)C)CC(=O)N(Cc3cc(C(F)(F)F)cc(C(F)(F)F)c3)[C@@H]2c2ccc(CO)cc2)cc1`, the z-score was -0.741.

Take `O=C(O)[C@H](Cc1ccccc1)n1cc(-c2ccccc2)nn1`: the z-score was 0.269.

For `COC(=O)[C@@]1(Cc2ccc(OC)cc2)[C@H]2c3cc(C(=O)N(C)C)n(Cc4ccc(C(F)(F)F)nc4)c3C[C@H]2CN1C(=O)c1ccccc1`, the z-score was -0.589.

Regarding `CCCCC(O)C1C=CC2C(=O)N(C)C(=O)C2N1N1CCCCC1` (stereo not given), the z-score was -0.73.

For the compound `C=CCNC(=O)[C@H]1[C@@H]2C(=O)O[C@@H](c3ccccc3)[C@@H](c3ccccc3)N2[C@@H](c2ccc(O)cc2)[C@]12C(=O)Nc1ccc(C#CCCO)cc12`, the z-score is 0.994.

Consider `CO[C@H]1O[C@H](CO)[C@@H](OC(=O)Nc2ccccc2-c2ccccc2)[C@H](OC(=O)Nc2ccccc2-c2ccccc2)[C@@H]1OC(=O)Nc1ccccc1-c1ccccc1`, for which the z-score is -0.857.

The values above are taken from PubChem BioAssay.
